# Measurements: paper PMC5540273 (PLoS ONE, 2017)
# Key:
# Conditions in all cases: concentration: 1 μM, replicates: in singlicate; n = 1
# [1] = test system: ACVR1B
# [2] = test system: ACVR1
# [3] = test system: ACVR2A
# [4] = test system: ACVR2B
# [5] = test system: ACVRL1
# [6] = test system: T1, ADCK3
# T1 construct: gene CABC1
# [7] = test system: ADCK4
# [8] = test system: AKT1
# [9] = test system: AKT2
# [10] = test system: AKT3
# 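Further: KINOMEscan kinase panel screen.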
SMILES,%Inh [1] [%],%Inh [2] [%],%Inh [3] [%],%Inh [4] [%],%Inh [5] [%],%Inh [6] [%],%Inh [7] [%],%Inh [8] [%],%Inh [9] [%],%Inh [10] [%]
COc1cc2ncn(-c3cc(OCCCc4ccccc4)c(C(N)=O)s3)c2cc1OC [GSK205189],0,0,0,0,0,24,3,0,2,0
Cc1cccc(-c2nc(Nc3ccc4c(cnn4C)c3)c3ccccc3n2)n1 [GW876731],64,0,2,0,0,8,4,21,0,20
CCC(=O)c1c(-c2ccccc2)c2cc(Cl)ccc2c(=O)n1Cc1cc(S(C)(=O)=O)n(CC(N)=O)n1,0,0,14,0,0,29,0,0,0,0
O=C(Nc1n[nH]c2cc(-c3ccccc3F)ccc12)C1CC1 [SB-733371],1,32,38,48,0,0,0,0,0,7
CN1C(=O)C(Nc2ccccc2)=C(c2ccccc2)C1=O [SB-300079],8,0,0,0,0,0,25,0,0,0
Cc1nn2c(=O)cc(N3CCOCC3)nc2n1Cc1cccc(Cl)c1Cl [GSK2342769],0,12,0,0,42,10,4,0,14,0
Cn1c(=O)c(F)c(Nc2ccc(I)cc2F)c2c(=O)n(OC[C@H](O)CO)cnc21,0,14,29,28,1,21,0,15,0,0
O=C1NC(=O)C(c2ccccc2)=C1Nc1cccc(O)c1 [SB-390534],0,22,0,0,0,0,0,0,0,0
CCC(=O)c1c(-c2ccccc2)c2cc(Cl)ccc2c(=O)n1Cc1cc(S(C)(=O)=O)n(CC(F)F)n1,0,0,0,0,0,0,0,0,0,0
COc1ccc(-c2coc3ccc(-c4nnc(SCc5cccc(C#N)c5)o4)cc23)cc1,6,6,0,0,0,21,0,0,2,0
Cc1nc(N(C)[C@H]2CN(C(=O)CC#N)CC[C@H]2C)c2cc[nH]c2n1,8,8,15,0,5,0,0,0,1,3
COc1cc(OC)cc(-c2cc3cnc(N)nc3nc2NC(=O)NC(C)(C)C)c1,10,0,0,0,0,0,0,4,11,24
COc1cccc(C2=C(Nc3cccc(C(=O)O)c3)C(=O)NC2=O)c1 [SB-390770],18,15,17,40,4,0,8,2,0,0
Cc1ccccc1COc1cc(-n2cnc3cc(Cl)ccc32)sc1C(N)=O [GW813349],0,0,10,19,3,12,0,0,3,6
CCc1ccc(-c2ccc3c(c2)-c2nn(C)cc2S(=O)(=O)N3C)cc1,0,0,21,1,0,0,0,0,3,0
Cc1cccc(-c2cc(-c3c[nH]nc3-c3ccccn3)ccn2)c1 [GW679395],0,0,0,3,0,3,22,0,1,0
